Sampled rows, rich in hits. Any-hit rate of the full collection: about 2.4%.
M1 ag parental = counter-screen for M1 agonists: effect in parental CHO-K1 cells | Fluo-8 calcium fluorescence; scaled to maximal ATP response, vehicle zero | activation, % at 3 µM | hit rate 0.48% among 360,000 | AID 602248; in the data active means activation above about 15%;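 further: untransfected CHO-K1 host cells lacking M1 receptor as counterscreen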
CHRM1 PAM = human CHRM1 positive allosteric modulation | CHO-K1 hM1, Fluo-8 calcium fluorescence, ACh EC20; 0% = ACh EC20, 100% = maximal ACh | AID 588819 | hit rate 0.088% among 360,000 | P11229 | activation, % at 3 µM; in the data active means activation above about 19%, passing the limit was not always enough
Target sequence (P11229 whole entry, looked up): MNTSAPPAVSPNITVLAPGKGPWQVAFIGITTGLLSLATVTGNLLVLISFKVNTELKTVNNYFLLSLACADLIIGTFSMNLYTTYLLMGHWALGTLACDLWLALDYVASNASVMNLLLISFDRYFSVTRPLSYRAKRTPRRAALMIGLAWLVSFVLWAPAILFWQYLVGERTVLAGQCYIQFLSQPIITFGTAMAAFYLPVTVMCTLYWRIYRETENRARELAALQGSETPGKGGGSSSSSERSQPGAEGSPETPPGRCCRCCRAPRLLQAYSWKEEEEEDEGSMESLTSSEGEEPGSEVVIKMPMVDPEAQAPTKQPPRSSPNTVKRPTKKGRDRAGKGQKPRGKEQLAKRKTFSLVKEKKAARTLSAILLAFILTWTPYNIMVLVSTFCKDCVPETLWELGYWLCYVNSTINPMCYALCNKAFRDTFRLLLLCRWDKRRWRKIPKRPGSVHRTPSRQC
M1 PAM parental = nonselective activator or artifact in parental CHO-K1 calcium assay; ATP EC20, Fluo-8 calcium fluorescence; 0% at ATP EC20, 100% at ATP max; hit rate 0.02% among 360,000; activation, % at 3 µM;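 active means activation above the run cutoff, the mean activation of all test compounds plus 3 SD, cut at about 40% in these data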;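 further: peak over basal fluorescence ratio in a 140 s read after ATP addition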
CHRM1 antagonist = antagonists of human M1 muscarinic receptor | AID 588852 | hit rate 1.3% among 360,000 | P11229 | CHO-K1 hM1, Fluo-8 calcium fluorescence, ACh EC80 antagonist | inhibition, % at 3 µM;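 active means percent inhibition above its own plate's cutoff, namely the mean of that plate's compound wells plus 3 SD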;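 further: peak over basal fluorescence ratio during 140 s after agonist addition; 0% = ACh EC80 plus DMSO and 100% = DMSO alone without agonist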
CHO-K1 Ca antag = nonselective inhibitor or artifact in parental CHO-K1 cells | ATP-induced calcium, Fluo-8 fluorescence | inhibition, % at 3 µM | hit rate 0.6% among 360,000;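 active means inhibition above a per-plate cutoff, the plate's mean sample inhibition plus 3 SD, cut at about 24% in these data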;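 further: 0% = DMSO plus EC80 ATP and 100% = DMSO alone without ATP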
CHRM1 agonist = agonists of human M1 muscarinic receptor. P11229. CHO-K1 hM1, Fluo-8 calcium fluorescence, agonist mode; 0% DMSO, 100% acetylcholine EC100. activation, % at 3 µM. hit rate 0.33% among 360,000. AID 588814;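 active means activation above the run's mean compound activation plus 3 SD, cut at about 16% in these data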;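 further: peak over basal fluorescence ratio within a 140 s kinetic read after compound addition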
An asterisk follows results filed as active.

SMILES	M1 ag parental	CHRM1 PAM	M1 PAM parental	CHRM1 antagonist	CHO-K1 Ca antag	CHRM1 agonist
CC(C)CN(CCNC(=O)CC1Oc2ccccc2NC1=O)CC(C)C (stereo not drawn)	1.2	-8.0	31.6	1.3	-24.2	-13.0
C#CC[N+]1(CC#Cc2ccccc2)CCCCC1	0.7	-0.5	18.3	-4.3	-18.6	-7.5
CCN1/C(=C/c2sc(-c3ccccc3C)c[n+]2C)Sc2ccccc21	11.0	-17.4	-1.6	47.8*	34.4*	-1.4
CC(=O)N/C(=C\c1ccccc1)C(=O)OCc1cccc(S(=O)(=O)N(C)C)c1	15.5*	-5.7	-4.9	2.5	-3.2	-1.7
CCCCn1c(N)c(N(CCOC)C(=O)c2ccc3c(c2)OCCO3)c(=O)[nH]c1=O	1.1	5.0	3.4	-0.5	-6.4	-1.0
OC(COc1ccccc1)CN1CCCCC1 (stereo not drawn)	1.7	3.1	26.4	-12.9	-22.3	-3.6
COc1ccccc1CN(C)C(=O)c1cc(-c2cccs2)nc2ccccc12	6.9	-12.2	-0.3	27.5*	-3.6	-3.9
Cc1cccc(NC(=O)CN2C(=O)S/C(=C\c3cc(C)n(C)c3C)C2=O)c1	3.6	-6.8	21.2	12.2	-8.4	-0.9
CC(=O)Nc1ccc(S(=O)(=O)Nc2nnc(C)s2)cc1	0.4	4.4	-3.8	-13.3	-2.9	1.1
Cn1c(=O)c2c(-c3ccccc3)n(CCCN3CCOCC3)cc2n(C)c1=O	0.4	0.2	-4.9	7.2	28.9*	-3.1
O=C(CCc1nnc2ccc(N3CCC4(CC3)OCCO4)nn12)Nc1ccc(F)cc1	0.5	2.3	-0.9	-1.0	-5.7	-2.2
Cc1nn(C)c(C)c1CN(C)S(=O)(=O)c1ccc2ccccc2c1	10.9	-12.2	6.9	23.9*	24.9*	7.1
Cc1ccc(N2CCN(C(=S)Nc3ccccc3)CC2)cc1	22.2*	-3.0	2.9	-0.8	4.2	-6.5
O=C(c1ccccc1)c1nn(-c2ccccc2)c(=O)cc1C(F)(F)F	-0.7	-3.8	1.8	-9.7	-13.6	-9.7
CC1CCN(C(=O)CCn2c(=O)oc3ccc(Cl)cc32)CC1	0.1	27.9*	-1.5	-21.9	6.3	1.8
CCN(CC)S(=O)(=O)c1ccc(C(=O)NNC(=O)C2CCN(S(=O)(=O)c3ccc(Cl)cc3)CC2)cc1	-0.4	5.5	15.5	-5.6	-4.7	-4.4
N#Cc1c(N2CCOCC2)nc(-c2ccco2)c2c1CCCC2	0.8	-1.2	-7.2	12.6	25.1*	-2.1
CCCCCNCC(=O)Nc1cccc(C(=O)Nc2cccc(C(F)(F)F)c2)c1	24.4*	2.9	-7.9	13.8	7.1	9.3
C[C@@]12C(=O)Nc3ccc(Cl)cc3C(=O)N1[C@H]1c3ccccc3OC[C@@H]1[C@@H]2c1ccccc1	0.4	-14.5	10.9	32.6*	-12.1	-3.4
COc1cccc2cc(C(=O)NCc3ccccc3Cl)c(=O)oc12	15.4*	9.0	11.5	-8.2	5.5	-1.5
O=C(NC1CCCCC1)C(=S)NCCc1ccccc1	21.1*	2.6	8.8	-8.8	-5.2	-5.8
COc1cccc(OCCCCN2CCCCC2)c1	1.0	-10.6	20.2	8.4	-14.0	-8.6
O=C(Nc1ccc(C(=O)N2CCN(c3ccccc3)CC2)cc1)C1=CSCCO1	4.0	5.8	-15.8	-9.5	-6.6	-1.3
COc1cc(Cl)ccc1OCc1cc(C(=O)N2CCN(C)C(=O)[C@@H]2C)no1	1.0	3.1	0.4	-8.2	-9.8	-1.4
CC(C)C(NC(=O)OCc1ccccc1)C(=O)NC(Cc1ccc(O)cc1)C(=O)O (stereo not drawn)	0.9	5.3	-10.6	-9.0	-4.8	-3.0
SMILES	M1 ag parental	CHRM1 PAM	M1 PAM parental	CHRM1 antagonist	CHO-K1 Ca antag	CHRM1 agonist
CCN1CCN(CCNC(=O)c2ccc(/C=C3/Sc4ccccc4N(Cc4cccc(Cl)c4)C3=O)cc2)CC1	6.2	-22.4	1.0	57.5*	-1.5	1.2
Cc1ccc2nc(SCC(=O)Nc3ccc(F)cc3)nc(=O)n2c1	1.7	1.1	14.8	-1.3	-0.9	0.0
COc1ccc(-c2c[n+]3c(n2-c2ccc(C)cc2)CCCCC3)cc1	0.5	-7.5	-9.8	33.5	16.1	-7.8
O=C(Nc1cccc(NC(=O)c2ccc(F)cc2)c1)c1ccc(F)cc1	0.3	9.8	-2.1	-15.8	3.5	-4.2
CC(C)[N+](C)(C)CC#CC(O)(c1ccccc1)c1ccccc1	0.2	-24.8	7.5	98.9*	-7.5	-6.7
O=C(Nc1ccccc1)c1ccccc1OCC(O)CN1C(=O)c2ccccc2S1(=O)=O (stereo not drawn)	4.4	-14.0	2.7	49.9*	11.1	-2.5
CCOc1ccc(/C=C/C(O)=C2/C(=O)NC3(C)CC2c2ccccc2O3)cc1OC (stereo not drawn)	8.2	-15.1	-9.1	44.0*	-1.8	-0.4
Cc1[nH]c2ccccc2c1/C=N/NC(=O)CNC(=O)c1ccco1	0.1	9.4	7.9	-15.9	4.4	-3.8
CCOC(=O)COc1ccc(S(=O)(=O)NCc2ccncc2)cc1	12.7	-11.0	-7.1	18.7*	12.1	3.2
O=c1cc(O)c2c(=O)n(-c3ccccc3)c3c(c2o1)CCCCCC3	-0.2	-5.0	-11.7	6.2	23.7*	-4.1
COc1ccc(/C=C(\NC(=O)c2ccc(C)cc2)C(=O)NCCCn2ccnc2)cc1OC	-0.1	3.9	0.8	-8.5	10.4	-8.9
COc1ccc(Cn2c(C)nc([N+](=O)[O-])c2SCC(=O)O)cc1[N+](=O)[O-]	0.4	2.2	14.4	1.1	-12.0	-5.2
C[N+](C)(C)CCN(Cc1ccc(Cl)cc1)c1ccccn1	-0.2	-8.4	5.7	25.7*	-2.6	18.6*
CC(=O)NC1CCCc2c1cnn2-c1ccc(C(C)(C)C)cc1 (stereo not drawn)	4.2	3.2	18.3	-10.7	-1.5	-0.8
COc1ccc(CN2C(=O)/C(=C/c3ccncc3)SC2=S)cc1	3.0	23.7*	17.5	-9.5	-1.4	4.2
CCCCCCC1CC(CCc2nc(=S)[nH][nH]2)C(=O)O1 (stereo not drawn)	-0.1	4.9	4.4	-2.5	-5.5	-6.9
Cc1sc2ncnc(Nc3ccccc3)c2c1C	-0.6	-2.1	-0.9	-3.8	-1.2	-7.0
O=C(Nc1ccc(-n2ccc(C(F)(F)F)n2)cc1)Nc1cccc(Cl)c1	14.6	-19.2	-24.5	45.2*	30.5*	4.5
CC(C)c1ccc(Nc2n[nH]c(=S)s2)cc1	0.8	-2.5	-5.0	6.5	28.1*	-2.5
CC[C@@H](C)[C@@H]1CN([C@@H](C)CN2CCC[C@H]2CN2C(N)=NC[C@@H]2Cc2ccccc2)C(=N)N1CCc1ccc(Cl)c(Cl)c1	2.0	-31.9	14.0	49.1*	-8.6	-7.8
Nc1c(Cl)ncnc1N/N=C/c1cccc(O)c1	0.3	2.6	13.5	-6.8	-5.3	-4.7
